Assay results published in ChEMBL document CHEMBL3988442, “University of Dundee, Small-Polar-MMV Screening Library” (2021).
For part of these data: Results with a measured potency or affinity are listed apart.

Legend:
Parameters in all cases: scale not given: direction of the effect not stated beside the values
[1] = molecular target: Protein translocase subunit SecA (Escherichia coli (strain K12)) (UniProt P10408); assay: Assay to Identify E. coli SecA ATPase Inhibitors; format: functional; settings: 30 µM
[2] = molecular target: T1, Ubiquitin-activating enzyme e1, putative (Leishmania donovani (strain BPK282A1)) (UniProt E9BSI1); assay: Leishmania donovani Ubiquitin Activating Enzyme (LdE1); format: functional; settings: 30 µM
T1 sequence (whole entry): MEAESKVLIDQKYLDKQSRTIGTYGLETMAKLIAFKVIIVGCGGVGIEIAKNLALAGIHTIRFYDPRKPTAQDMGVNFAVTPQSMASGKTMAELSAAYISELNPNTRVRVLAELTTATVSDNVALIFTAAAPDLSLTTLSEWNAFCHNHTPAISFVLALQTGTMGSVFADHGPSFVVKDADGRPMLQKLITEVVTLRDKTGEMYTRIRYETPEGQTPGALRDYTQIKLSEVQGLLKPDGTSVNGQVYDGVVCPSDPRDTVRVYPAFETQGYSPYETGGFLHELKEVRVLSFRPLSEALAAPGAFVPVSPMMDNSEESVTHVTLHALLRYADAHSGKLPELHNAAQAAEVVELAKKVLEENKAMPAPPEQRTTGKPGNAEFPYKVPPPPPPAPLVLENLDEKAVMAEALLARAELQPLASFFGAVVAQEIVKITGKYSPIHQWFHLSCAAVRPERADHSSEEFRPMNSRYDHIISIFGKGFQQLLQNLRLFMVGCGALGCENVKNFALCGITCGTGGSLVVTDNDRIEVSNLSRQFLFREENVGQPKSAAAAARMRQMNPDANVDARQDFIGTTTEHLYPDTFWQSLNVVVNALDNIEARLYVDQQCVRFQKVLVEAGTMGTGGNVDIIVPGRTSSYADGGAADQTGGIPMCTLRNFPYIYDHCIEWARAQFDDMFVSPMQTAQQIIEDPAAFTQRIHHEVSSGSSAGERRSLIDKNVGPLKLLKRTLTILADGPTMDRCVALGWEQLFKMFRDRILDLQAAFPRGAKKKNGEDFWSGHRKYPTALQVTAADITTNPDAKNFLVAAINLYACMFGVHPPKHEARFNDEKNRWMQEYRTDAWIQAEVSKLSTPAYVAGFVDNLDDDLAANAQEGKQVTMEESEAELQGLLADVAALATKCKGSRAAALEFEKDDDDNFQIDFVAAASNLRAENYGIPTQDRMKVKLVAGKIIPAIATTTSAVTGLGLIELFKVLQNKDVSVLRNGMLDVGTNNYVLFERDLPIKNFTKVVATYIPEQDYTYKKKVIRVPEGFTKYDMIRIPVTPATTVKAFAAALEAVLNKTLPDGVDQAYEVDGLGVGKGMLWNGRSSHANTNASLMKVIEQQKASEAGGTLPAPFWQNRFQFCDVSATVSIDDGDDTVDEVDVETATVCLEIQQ

[3] = molecular target: AMP-activated protein kinase, AMPK (Homo sapiens) (UniProt P54646+O43741+P54619+Q9UGJ0+Q9Y478+Q13131+Q9UGI9); assay: AMP-dependent Kinase enzyme assay. An in vitro enzyme assay that detects ADP turnover that is directly proportional to AMPK activity. This uses naive AMPK that is activated during the assay with MK-8722; format: functional; settings: 30 µM
[4] = molecular target: Sialic acid-binding Ig-like lectin 9 (Homo sapiens) (UniProt Q9Y336); assay: Hs-Siglec9 ALPHAscreen SOP 20170721; settings: 10 µM
Trypanosoma cruzi = assay: Trypanosoma cruzi phosphomannomutase and mannose-1-phosphate guanylyltransferase assay; format: functional; settings: 10 µM
[5] = molecular target: T2, Arginase-2, mitochondrial (Homo sapiens) (UniProt P78540); assay: in vitro enzyme assay to detect the production of urea directly proportional to the activity of Arginase II; format: functional; settings: 33.3 µM; further: in the data most compounds retested in dose-response had high values
T2 sequence (whole entry): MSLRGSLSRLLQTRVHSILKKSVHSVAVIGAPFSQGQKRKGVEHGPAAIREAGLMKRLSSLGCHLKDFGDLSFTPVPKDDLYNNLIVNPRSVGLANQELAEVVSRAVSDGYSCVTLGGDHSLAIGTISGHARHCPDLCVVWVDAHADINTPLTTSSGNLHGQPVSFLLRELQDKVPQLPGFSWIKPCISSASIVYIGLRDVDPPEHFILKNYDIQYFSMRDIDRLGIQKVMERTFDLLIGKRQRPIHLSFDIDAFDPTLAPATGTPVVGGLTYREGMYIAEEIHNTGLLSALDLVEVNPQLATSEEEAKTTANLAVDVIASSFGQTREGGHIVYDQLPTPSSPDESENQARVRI

[6] = molecular target: T3, Proteasome subunit beta (Trypanosoma cruzi) (UniProt O96673); assay: Trypanosoma cruzi proteasome chymotrypsin-like activity (TcProtChymo) assay.; further: in the data most compounds retested in dose-response had high values; format: functional; settings: 9.37 µM
T3 sequence (whole entry): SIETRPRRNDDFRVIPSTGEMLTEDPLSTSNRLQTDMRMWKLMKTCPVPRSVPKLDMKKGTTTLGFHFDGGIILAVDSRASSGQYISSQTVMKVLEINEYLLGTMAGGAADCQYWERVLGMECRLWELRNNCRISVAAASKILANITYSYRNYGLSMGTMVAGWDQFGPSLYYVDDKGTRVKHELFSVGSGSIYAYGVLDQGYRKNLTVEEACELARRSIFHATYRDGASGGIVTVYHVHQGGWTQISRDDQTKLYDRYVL

Homo sapiens = species: Homo sapiens; assay: To identify inhibition of the IFN signalling (Jak-Stat) pathway via expression of an eGFP reporter gene under the control of an IFN-stimulated response element (ISRE) containing MxA promoter.; format: functional; settings: 30 µM
[7] = molecular target: T4, Tyrosyl-tRNA synthetase, putative (Trypanosoma cruzi (strain CL Brener)) (UniProt Q4DSP6); assay: Trypanosoma cruzi tyrosyl tRNA synthetase (TcYRS) _High Tyrosine SOP; format: functional; settings: 30 µM; further: in the data most compounds retested in dose-response had high values
T4 sequence (whole entry): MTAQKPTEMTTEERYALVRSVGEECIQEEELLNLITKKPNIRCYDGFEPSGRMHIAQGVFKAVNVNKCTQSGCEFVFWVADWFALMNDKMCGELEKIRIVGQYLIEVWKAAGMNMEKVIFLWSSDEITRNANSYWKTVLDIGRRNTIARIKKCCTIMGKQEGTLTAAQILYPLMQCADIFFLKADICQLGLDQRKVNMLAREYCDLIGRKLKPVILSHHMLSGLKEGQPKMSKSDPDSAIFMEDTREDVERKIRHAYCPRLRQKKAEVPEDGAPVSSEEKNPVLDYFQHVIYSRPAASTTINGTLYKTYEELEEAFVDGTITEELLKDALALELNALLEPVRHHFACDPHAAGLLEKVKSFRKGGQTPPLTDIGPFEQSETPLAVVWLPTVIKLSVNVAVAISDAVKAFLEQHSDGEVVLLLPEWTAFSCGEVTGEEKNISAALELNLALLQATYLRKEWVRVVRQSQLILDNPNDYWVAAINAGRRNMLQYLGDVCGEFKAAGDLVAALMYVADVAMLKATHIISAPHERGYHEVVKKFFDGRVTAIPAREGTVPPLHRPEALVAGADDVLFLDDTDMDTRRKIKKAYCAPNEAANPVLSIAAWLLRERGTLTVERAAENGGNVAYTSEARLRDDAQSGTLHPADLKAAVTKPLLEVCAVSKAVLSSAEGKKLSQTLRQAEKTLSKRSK

[8] = molecular target: T4, Tyrosyl-tRNA synthetase, putative (Trypanosoma cruzi (strain CL Brener)); assay: Trypanosoma cruzi tyrosyl tRNA synthetase (TcYRS) SOP; format: functional; settings: 30 µM
[9] = molecular target: Chromo domain-containing protein 1 (Saccharomyces cerevisiae (strain ATCC 204508 / S288c) (Baker's yeast)) (UniProt P32657); assay: ScCHD-1 Enzyme Inhibition Assay; format: functional; settings: 30 µM; further: in the data most compounds retested in dose-response had high values
Chain of Chromo domain-containing protein 1 (Saccharomyces cerevisiae (strain ATCC 204508 / S288c) (Baker's yeast)) (P32657 whole entry, the tested form may be a part): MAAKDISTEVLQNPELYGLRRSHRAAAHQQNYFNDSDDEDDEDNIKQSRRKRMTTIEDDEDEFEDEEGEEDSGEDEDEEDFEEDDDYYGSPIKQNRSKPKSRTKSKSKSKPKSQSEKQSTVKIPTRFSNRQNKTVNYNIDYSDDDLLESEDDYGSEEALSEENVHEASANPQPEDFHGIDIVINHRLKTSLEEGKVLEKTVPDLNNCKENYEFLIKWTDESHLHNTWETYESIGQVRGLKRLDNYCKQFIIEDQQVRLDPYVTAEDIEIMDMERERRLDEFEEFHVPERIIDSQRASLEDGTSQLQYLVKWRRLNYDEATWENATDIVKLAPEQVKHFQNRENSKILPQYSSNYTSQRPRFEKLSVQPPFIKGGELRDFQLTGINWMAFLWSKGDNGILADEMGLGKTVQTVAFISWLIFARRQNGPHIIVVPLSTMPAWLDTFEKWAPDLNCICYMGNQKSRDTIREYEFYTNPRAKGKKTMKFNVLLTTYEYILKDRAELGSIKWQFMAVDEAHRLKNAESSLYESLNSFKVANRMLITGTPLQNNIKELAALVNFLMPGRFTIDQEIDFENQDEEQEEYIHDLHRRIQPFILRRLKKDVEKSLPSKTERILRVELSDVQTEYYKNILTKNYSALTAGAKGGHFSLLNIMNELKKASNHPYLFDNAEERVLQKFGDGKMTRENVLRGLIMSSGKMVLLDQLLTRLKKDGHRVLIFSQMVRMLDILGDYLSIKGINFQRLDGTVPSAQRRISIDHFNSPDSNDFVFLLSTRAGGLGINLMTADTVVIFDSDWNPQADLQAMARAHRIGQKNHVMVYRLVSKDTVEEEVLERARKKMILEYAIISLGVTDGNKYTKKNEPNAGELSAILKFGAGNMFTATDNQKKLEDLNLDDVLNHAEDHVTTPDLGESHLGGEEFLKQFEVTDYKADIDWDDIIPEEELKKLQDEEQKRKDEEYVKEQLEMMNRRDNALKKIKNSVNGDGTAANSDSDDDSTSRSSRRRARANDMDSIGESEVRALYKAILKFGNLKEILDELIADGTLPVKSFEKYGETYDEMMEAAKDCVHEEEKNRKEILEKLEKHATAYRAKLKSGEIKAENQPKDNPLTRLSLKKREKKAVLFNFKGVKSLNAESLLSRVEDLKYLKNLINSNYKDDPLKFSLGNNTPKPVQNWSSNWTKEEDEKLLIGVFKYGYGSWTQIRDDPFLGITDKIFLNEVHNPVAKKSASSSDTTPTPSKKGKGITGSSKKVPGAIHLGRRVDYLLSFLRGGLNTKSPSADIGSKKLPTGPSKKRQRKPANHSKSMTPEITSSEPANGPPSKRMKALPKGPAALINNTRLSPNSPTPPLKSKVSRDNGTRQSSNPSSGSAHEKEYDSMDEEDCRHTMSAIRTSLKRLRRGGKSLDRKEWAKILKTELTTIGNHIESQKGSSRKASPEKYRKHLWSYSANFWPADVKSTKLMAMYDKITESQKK

Chain of Protein translocase subunit SecA (Escherichia coli (strain K12)) (P10408 whole entry): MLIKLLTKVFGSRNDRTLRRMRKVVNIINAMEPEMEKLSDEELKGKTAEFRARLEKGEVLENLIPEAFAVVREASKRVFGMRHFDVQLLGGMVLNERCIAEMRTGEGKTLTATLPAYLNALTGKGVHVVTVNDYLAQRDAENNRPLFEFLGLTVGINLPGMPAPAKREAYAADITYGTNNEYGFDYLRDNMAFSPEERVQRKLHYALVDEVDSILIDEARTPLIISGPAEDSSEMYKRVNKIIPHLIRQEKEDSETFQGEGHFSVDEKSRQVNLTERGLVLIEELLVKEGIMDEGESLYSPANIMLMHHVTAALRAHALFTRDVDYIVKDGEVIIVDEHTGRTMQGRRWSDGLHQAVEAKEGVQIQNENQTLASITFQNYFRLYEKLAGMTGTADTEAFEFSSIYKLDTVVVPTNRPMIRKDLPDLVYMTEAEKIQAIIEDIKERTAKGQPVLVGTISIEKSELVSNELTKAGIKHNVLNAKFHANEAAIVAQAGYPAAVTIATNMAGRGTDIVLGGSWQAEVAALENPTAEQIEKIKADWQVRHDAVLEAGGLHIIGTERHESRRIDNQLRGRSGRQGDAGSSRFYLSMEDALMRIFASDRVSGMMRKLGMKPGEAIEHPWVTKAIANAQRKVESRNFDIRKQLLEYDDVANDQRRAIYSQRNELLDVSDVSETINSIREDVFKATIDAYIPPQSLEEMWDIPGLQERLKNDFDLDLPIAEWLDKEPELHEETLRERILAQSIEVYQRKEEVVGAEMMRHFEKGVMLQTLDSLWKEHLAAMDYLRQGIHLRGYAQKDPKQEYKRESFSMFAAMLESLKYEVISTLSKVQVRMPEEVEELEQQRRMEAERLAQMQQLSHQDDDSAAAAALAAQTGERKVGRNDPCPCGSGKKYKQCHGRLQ
Chain of Sialic acid-binding Ig-like lectin 9 (Homo sapiens) (Q9Y336 whole entry): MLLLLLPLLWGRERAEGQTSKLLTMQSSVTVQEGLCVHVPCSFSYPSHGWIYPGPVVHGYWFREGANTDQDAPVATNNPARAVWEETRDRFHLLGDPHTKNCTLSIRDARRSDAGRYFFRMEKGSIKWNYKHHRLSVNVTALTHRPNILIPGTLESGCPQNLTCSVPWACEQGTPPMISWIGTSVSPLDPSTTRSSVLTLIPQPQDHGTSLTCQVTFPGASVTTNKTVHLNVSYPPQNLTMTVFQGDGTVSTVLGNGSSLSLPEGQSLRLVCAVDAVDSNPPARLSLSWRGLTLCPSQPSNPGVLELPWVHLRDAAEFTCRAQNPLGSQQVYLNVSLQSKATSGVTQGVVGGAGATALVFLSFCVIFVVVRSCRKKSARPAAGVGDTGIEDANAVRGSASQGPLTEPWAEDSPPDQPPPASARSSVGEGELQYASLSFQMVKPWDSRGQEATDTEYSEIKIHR

Compound | Percent Effect [1] [%] | Percent Effect [2] [%] | Percent Effect [3] [%] | Percent Effect [4] [%] | Percent Effect (Trypanosoma cruzi) [%] | Percent Effect [5] [%] | Percent Effect [6] [%] | Percent Effect (Homo sapiens) [%] | Percent Effect [7] [%] | Percent Effect [8] [%] | Percent Effect [9] [%]
CC(C)(N)CN1CCC(c2nnc(CN3CCCC3)n2C2CC2)CC1 | -7.06 | 8 | 3.2 | 2.76 | -0.0974 | 5.73 | 15.5 | 8.71 | 2.73 | 6.17 | -4.27
CCCC(Nc1c(C#N)c(=O)n(C)c(=O)n1C)c1ccc(F)cc1F (stereo unspecified) | -5.68 | 10.1 | 0.965 | 11 | 5.19 | 4.18 | 0.573 | 1.79 | 7.39 | 13.9 | -4.28
CN1CC[C@H](c2ccccc2)[C@@H]2[C@H]1CCCCN2C(=O)c1cnccn1 | -2.95 | -4.05 | 7.03 | 1.21 | 3.75 | -5.34 | 10.8 | 3.3 | 4.3 | 3.9 | -14
CCCOCC(=O)NS(=O)(=O)c1ccc2c(c1)OCCCO2 | -8.22 | 0 | 0.981 | -3.65 | -6.07 | 0 | -0.423 | 13.9 | -2.46 | -6.17 | 1.45
Cn1ccnc1CN1CCC2(CC1)CC(NC(=O)c1ccccn1)CO2 (stereo unspecified) | -1.87 | 20.8 | -1.66 | -10.3 | 1.28 | 3.23 | 9.4 | 0.302 | -20.1 | 16.7 | -10.2
O=C(NCCNS(=O)(=O)c1ccc2c(c1)CCCC2)c1ccoc1 | -4.38 | 13.3 | -3.34 | 15.1 | 3.41 | 10.9 | 5.41 | 29.3 | 6.01 | 13.6 | 0.0598
O=C(NCc1ccco1)[C@H]1C[C@H]2OCC[C@H]2N(C(=O)c2ccco2)C1 | -4.08 | -2.67 | 12.4 | 1.43 | -3.09 | -50.4 | 12 | -6.88 | -3.12 | -5 | 63.9
COc1ccc(C(O)CNC(=O)NCc2csc(C)n2)cc1 (stereo unspecified) | -3.31 | 18.9 | 1.28 | 1.81 | 6.41 | -2.03 | 19.6 | 11.3 | 7.92 | -8.54 | -6.16
CCOc1ccc(S(=O)(=O)NC(=O)CCC2CCCO2)cc1 (stereo unspecified) | -3.8 | 13.5 | -7.18 | -5.67 | 0.283 | -5.21 | 17.5 | 1.86 | 10.3 | 18.5 | -9.06
O=C(NCC1(N2CCOCC2)CCSC1)Nc1ccc(F)cc1 (stereo unspecified) | 0.856 | 5.41 | -4.15 | 1.34 | 0.193 | -2.86 | 17.9 | -10.2 | 5.82 | 9.76 | -1.18
COCCNC(=O)[C@H]1CN(c2nnc(C)s2)C[C@H]2OCC[C@@H]12 | -2.67 | 0 | 13.1 | 0.154 | -0.394 | -0.233 | 3.79 | 6.49 | 1.06 | 1.28 | 2.36
c1coc(-c2nnc(CN3CCCC(CN4CCCCCC4)C3)o2)c1 (stereo unspecified) | -4.64 | 7.89 | 0.651 | 1.71 | 8.67 | -7.1 | -1.25 | 4.66 | 5.32 | 10.4 | -3.8
c1cc(C2CCCN2Cc2nnnn2C2CC2)cs1 (stereo unspecified) | -2.2 | 4.17 | -9.7 | -8.8 | -4.18 | 0 | 21.2 | 0.525 | 6.32 | 10.3 | 2.21
CCn1cc(CN2CCCn3nc(CNC(=O)C4CCC4)cc3C2)cn1 | -2.37 | 10.4 | 0.185 | 10.6 | 4.42 | -6.9 | 18.5 | -4.18 | 6.45 | 13.6 | -3.28
COC[C@@]12CCO[C@@H]1CCN(C(=O)Cc1ccccc1F)C2 | 0.597 | 19.2 | -6.38 | 8.82 | -0.595 | -3.19 | 12.2 | 5.78 | 8.33 | 11.1 | -3.06
CN(CCn1nc2ccccn2c1=O)CC(=O)NC1CC1 | 0.259 | -2.63 | 7.37 | -0.458 | -2.63 | 15.4 | 10.4 | -11.8 | 2.13 | 0 | -5.38
O=C(NCCNc1ncccn1)N(Cc1ccc(F)cc1F)C1CC1 | -3.52 | 10.1 | -4.4 | 16.9 | -2.36 | 1.52 | -3.03 | 8.99 | 2.46 | 8.86 | -3.1
CC(=O)NCCNC(=O)c1sc(-c2ccc(Cl)s2)nc1C | -6.51 | 10.8 | 5.52 | -4.05 | -5.29 | 1.29 | 4.67 | 11.1 | 0.99 | -79.3 | -0.599
CC(NC1(CNC(=O)Cn2cccn2)CCOCC1)c1ccccc1 (stereo unspecified) | -5.93 | 13.5 | -3.26 | 21.8 | 6.35 | 3.72 | 9.01 | -4.77 | 0 | 16.1 | -5.87
CCc1noc(C(C)N(C)CC(=O)Nc2cccc(C)n2)n1 (stereo unspecified) | 0.372 | 0 | 5.73 | 0.963 | -0.979 | 0.909 | 7.28 | 0.0607 | -1.07 | 0 | 2.92
CS(=O)(=O)c1ccc(NC(=O)N2CCc3sccc3C2)cn1 | -2.17 | 10.8 | 4.69 | -4.04 | -3.71 | 1.67 | 18.3 | 63.4 | 5.94 | 11 | 13.6
